GRK2 inh: inhibitors of human GRK2 displacing RNA aptamer. P25098. inhibition of aptamer binding, % at 10 µM. 330,000 tested, 0.59% active. bead flow cytometry, FAM-aptamer displacement from GRK2;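 active means inhibition of aptamer binding above 40%, roughly 3 SD of noise, on plates passing a quality check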;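 further: median bead fluorescence of bound FAM aptamer so fluorescent compounds give negative values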
ALR H2O2 inh: blocks human ALR sulfhydryl oxidase activity | P55789 | purified ALR, DTT oxidation, H2O2 HRP-luminol luminescence | inhibition, % (test concentration not listed) | 290,000 tested, 3.8% active;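 active means mean replicate inhibition above about 79%, with every replicate also reaching it, limit read from the data; inconclusive means only one of the two criteria met; inactive means mean below limit and not every replicate reaching it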
Rtt109 Vps75: blocks Candida albicans Rtt109/Vps75 acetyltransferase activity; 330,000 tested, 0.16% active; purified Rtt109/Vps75, ThioGlo CoA-SH fluorescence, 4 h; inhibition, % at 34.9 µM;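 active means inhibition of at least 50% in every replicate; inconclusive means best replicate reaches 50% inhibition but some replicates fall short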
Rce1 inh: inhibitors of yeast Ras-converting enzyme | yeast membranes, quenched prenylated peptide cleavage fluorescence | calls only | 290,000 tested, 0.27% active | AID 2563;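 active means fall in fluorescence gain of 50% or more versus controls, with final raw signal at or below 3038400; inconclusive means same 50% fall but final raw signal above 3038400; inactive means fall in fluorescence gain under 50%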;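 further: plate controls were neutral control wells for no effect and wells lacking membranes for full effect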
HDAC3 inh: human HDAC3 inhibition; AID 2718; inhibition, % at 8.3 µM; 320,000 tested, 0.15% active; O15379; recombinant HDAC3, fluorogenic peptide/trypsin coupled, fluorescence; in the data active means inhibition above about 26%, passing the limit was not always enough; inconclusive means no clear call, values can overlap the other calls
Target sequence (O15379 whole entry, looked up): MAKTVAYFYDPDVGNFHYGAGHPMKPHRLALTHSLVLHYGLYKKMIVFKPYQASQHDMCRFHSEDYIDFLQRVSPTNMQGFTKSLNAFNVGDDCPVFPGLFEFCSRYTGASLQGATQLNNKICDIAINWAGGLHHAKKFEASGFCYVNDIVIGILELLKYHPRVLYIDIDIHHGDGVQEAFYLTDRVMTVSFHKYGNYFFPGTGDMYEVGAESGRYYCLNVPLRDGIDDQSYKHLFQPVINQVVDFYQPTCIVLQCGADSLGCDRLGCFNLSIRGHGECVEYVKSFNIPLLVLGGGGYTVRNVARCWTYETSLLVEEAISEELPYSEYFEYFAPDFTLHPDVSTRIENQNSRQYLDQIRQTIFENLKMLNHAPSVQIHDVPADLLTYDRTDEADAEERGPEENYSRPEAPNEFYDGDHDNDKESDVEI
Efflux pump mplx: antifungal efflux pump inhibition, Nile Red retention | S. cerevisiae Candida pump triplex | inhibition, % at 10 µM | 330,000 tested, 0.44% active;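 active means plate passing quality check with inhibition over a set limit, or well fluorescence over plate mean plus 4 SD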;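 further: Nile Red retained in pooled yeast measured as flow cytometry median fluorescence; 0% = buffer negative control and 100% = Enniatin B positive control; higher means more Nile Red kept so more efflux inhibition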
Starred values were filed as active, the others as inactive; i = inactive; u = inconclusive; x = no result given; + = active, no number. Rows were chosen to be rich in hits. Some 4.5% of all compounds tested hit in one or more screens of this group.

SMILES	GRK2 inh	ALR H2O2 inh	Rtt109 Vps75	Rce1 inh	HDAC3 inh	Efflux pump mplx
COc1ccc(C2NC(=O)C(C#N)=C(S)N2c2cccc(C)c2)cc1OC (centres undefined)	0	24	74*	i	1	0
Cc1ccc2cc3c(NC(=O)C4CCCO4)nn(CC(C)C)c3nc2c1 (centres undefined)	2	0	0	i	-6	0
N#C/C(=C\c1ccc(-c2ccccc2)o1)C(=O)Nn1cnnc1	4	98*	30	i	-2	0
COCCN(C(=O)COC(=O)CCS(=O)(=O)c1ccccc1)c1c(N)n(Cc2ccccc2)c(=O)[nH]c1=O	2	1	5	i	x	0
COc1ccc(C(=O)NCc2nnc(SCC(=O)N3CCCC3)o2)cc1OC	0	-13	-11	i	0	0
COc1ccc(CCNCC(O)Cn2c3ccccc3c3ccccc32)cc1OC (centres undefined)	0	-9	26	i	5	0
C=CCN(Cc1cccs1)C(=O)COc1ccc2c(c1)OCO2	2	-15	3	x	-3	0
COc1ccc(N2CCN(C(=O)c3ccc4c(c3)OCO4)CC2)cc1	0	84*	-24	i	5	0
COc1cc(/C=C2\C(=O)NN(c3ccccc3)C2=O)ccc1OCC(N)=O	1	96*	x	i	6	0
Cc1nc(N2CCN(C(=O)c3ccco3)CC2)nc2c1C(=O)CCC2	0	x	0	i	-1	4
O=C1ON(Cc2ccccc2)C(c2ccccc2)N1c1ccccc1 (centres undefined)	x	x	1	x	x	x
O=C(CCN1CCOCC1)NNC(=S)NC(=O)c1ccc(Br)cc1	3	99*	0	i	2	0
Cc1ccc(NC(=O)c2ccc(S(=O)(=O)NCc3cccnc3)cc2)c(C)c1	1	2	7	i	-4	1
O=C(Nc1cccc([N+](=O)[O-])c1)c1[nH]ncc1Cl	0	96*	x	i	-5	0
Cc1nc(-c2ccccc2)cs1	0	-4	0	i	-5	0
CCOC(=O)N1CCC(NC(=O)c2cc(S(=O)(=O)N3CCC4(CC3)OCCO4)ccc2F)CC1	0	99*	-5	i	4	0
O=C(CN1CCN(S(=O)(=O)N2CCOCC2)CC1)Nc1cc(Cl)ccc1Cl	0	x	1	i	-5	0
C=CCNC(=S)/N=c1/ccccn1CC	3	7	15	i	-2	0
C[C@@H]1CN([C@@H](C)CO)C(=O)Cc2cc(NC(=O)C3CCCCC3)ccc2O[C@H]1CN(C)S(=O)(=O)c1ccccc1	0	-6	-7	x	0	0
CC(=O)/C(=N/Nc1cccc(C)c1)N1CCOCC1	1	99*	x	i	-2	0
CSCc1ccc(C(=O)NC(C)c2ccc(-n3ccnc3)cc2)cc1 (centres undefined)	0	98*	-5	i	2	0
COc1ccccc1CN(C)C(C)C(=O)Nc1cccc(C(C)=O)c1 (centres undefined)	0	x	4	i	0	0
CCN1/C(=C/C=C/c2oc3ccc(-c4ccccc4)cc3[n+]2CC)Oc2ccc(-c3ccccc3)cc21	0	-10	-6	i	1	+
CC1(NC(=O)Cc2ccc(S(=O)(=O)N3CCOCC3)s2)CCS(=O)(=O)C1 (centres undefined)	0	x	2	i	-5	0
CC(=O)Nc1ccc(OCC(=O)N2CCC(Cc3ccccc3)CC2)cc1	0	-10	3	i	2	0
SMILES	GRK2 inh	ALR H2O2 inh	Rtt109 Vps75	Rce1 inh	HDAC3 inh	Efflux pump mplx
CCOc1ccc2oc(C(=O)N(CCOC)c3c(N)n(CC(C)C)c(=O)[nH]c3=O)c(C)c2c1	0	-5	-6	x	3	0
Cc1ccc(NC(=O)CSCC#N)cc1	0	99*	-4	i	1	0
O=C(CSc1nnnn1C1CC2C=CC1C2)Nc1ccc(C(=O)O)cc1 (centres undefined)	0	x	0	i	x	0
CCOc1ccc(C(=O)CCC(=O)NCC(=O)Nc2c(C)cccc2C)cc1	1	x	2	x	-7	0
CC(=O)Nc1ccc(NC(=O)CC(c2ccccc2)c2ccccc2)cc1	0	-11	1	i	9	0
CCc1nnc(NS(=O)(=O)c2ccc(NC(=S)NC(=O)c3ccc(Br)cc3)cc2)s1	2	47	19	i	6	5
Oc1ccc(Oc2ccc3c(C(F)(F)F)cc(C(F)(F)F)nc3n2)cc1	4	99*	-3	i	11	0
COc1cc(C2CC(=O)N3CN(Cc4ccco4)CSC3=C2C#N)ccc1OCc1ccccc1 (centres undefined)	0	-16	-5	i	4	0
Cc1ccc(C(C)C)c(OCC(=O)c2c(O)c3ccccc3oc2=O)c1	2	94*	19	i	1	0
O=C(O)CC(C(=O)O)N1C(=O)/C(=C/C=C/c2ccco2)SC1=S (centres undefined)	100*	-21	4	i	5	0
CN1CCN(C(=O)c2c(O)c3cccc4c3n(c2=O)CC4)CC1	1	0	-3	i	3	0
CNC(=O)CSc1nc2nn(-c3ccccc3)c(=O)c-2c2n1CCCCC2	4	-5	16	i	5	0
CCOc1cc(/C=N/NC(=O)CCCC(=O)NC2CCCCC2)ccc1O	2	99*	-3	i	4	0
CCOC(=O)/C(C#N)=C\C=C1C=CN(C)C=C1	1	99*	-2	i	13	0
Cc1c(C(=O)N2CC3(CC(c4cccc(NC(=O)[C@H]5CCC(=O)N5)c4)=NO3)C[C@@H]2C(N)=O)cc([N+](=O)[O-])cc1[N+](=O)[O-] (some centres undefined)	1	x	-1	i	5	0
COc1ccc(CCNC(=O)CS(=O)Cc2nc(-c3cccs3)oc2C)cc1OC (centres undefined)	1	99*	4	i	1	0
O=S(=O)(c1ccc(Cl)cc1)N1CCN=C1SCc1cccnc1	0	97*	-1	i	-3	0
Cc1cc(C)nc(NC(=O)c2ccc(COc3ccccc3Cl)cc2)c1	0	97*	x	i	13	0
CCOc1ccc(C(=O)CC(C(=O)O)N2CCCCC2)cc1 (centres undefined)	43*	x	-1	x	1	0
Cc1ccc(-c2ccc(=O)n(CC(=O)NCCN(CC(C)C)CC(C)C)n2)cc1	0	-2	4	i	-4	0
C[C@@H]1C(=O)O[C@H](C)[C@H]1C[C@@H](O)[C@](C)(O)C1CC[C@@]2(O)C3=CC(=O)[C@@H]4C[C@@H](O)[C@@H](O)C[C@]4(C)C3CC[C@]12C (some centres undefined)	0	-18	11	x	-1	0
c1ccc(-c2nc3ccccn3c2NCc2ccc3c(c2)OCO3)cc1	0	81*	-11	i	-25	0
O=C(CN1C(=O)NC2(CCCC2)C1=O)N1CCN(S(=O)(=O)c2cc(Cl)ccc2Cl)CC1	0	-4	0	x	0	0
CCN1C(=O)N(CC)c2cccc3cccc1c23	1	-15	-1	i	-6	0

Source: PubChem BioAssay (several laboratories)
